# Inconclusive results are not listed. Where a call stands in place of a potency, no number is given. Active and inactive are the calls of the source. Unless noted, calls come from the whole dose curve; as a rule, active = well fitted curve in the direction sought with a large enough effect; inconclusive = small, poorly fitted or top-dose-only effect, or another doubt; inactive = no such curve, though single readings can be large; an effect the other way counts as inactive or inconclusive.
# Assays:
# [1] = qHTS assay for small molecule activators of the p53 signaling pathway (AID 651743; active = well fitted activation curve with a large enough effect in the signal ratio, not every such curve was filed as active; the % refers to the signal ratio); settings: HCT-116 p53RE-bla, beta-lactamase FRET ratio, 16 h; activation: stronger effect = higher value
# How it was run: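 HCT-116 p53RE-bla, 4,000 cells/well; 5 h settle; cpd/DMSO 16 h, 37 C; LiveBLAzer B/G 2 h RT; fluorescence intensity.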
# [2] = qHTS assay for small molecule activators of the nuclear factor-kappa B (NF-kB) signaling pathway (AID 651749; active = well fitted activation curve with a large enough effect in the signal ratio; the % refers to the signal ratio); settings: NF-kB-bla ME-180 cells, beta-lactamase FRET ratio, 16 h; stronger effect = higher value
# How it was run: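 Incubation lasted 16 hr at 37C in 5% CO2 after 23 nL compound addition to ME-180 NF-kB-bla cells. Activation appears as beta-lactamase-mediated FRET loss.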
# [3] = qHTS assay for small molecule disruptors of the mitochondrial membrane potential - 1 hr assay (AID 651754; calls by dose curve; note: nearly all actives have a fitted effect of over 35% in size)
# How it was run: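 Steps: seed HepG2 cells and let attach overnight; pin-transfer compound or vehicle; incubate 1 hr at 37C; add Mito-MPS dye for 30 min; read two-channel fluorescence for monomer and aggregate forms.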
# [4] = qHTS assay for small molecule disruptors of the mitochondrial membrane potential - 5 hr assay (AID 651755; calls by dose curve; note: nearly all actives have a fitted effect of over 40% in size)
# How it was run: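 HepG2 cells (2,000/well), attached overnight, exposed to compound 5 hr at 37C, then Mito-MPS dye 30 min. Fluorescence read for monomers (490/535 nm) and aggregates (540/590 nm).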
# [5] = molecular target: Tumor necrosis factor (Homo sapiens) (UniProt P01375); assay: qHTS assay to identify small molecules that stimulate Tumor Necrosis Factor-alpha (TNF-alpha) secretion (AID 651757; active = well fitted curve in the direction sought with a large enough effect in the signal ratio; the % refers to the signal ratio; note: potency is the fitted concentration of half-maximal effect)
# Sequence of Tumor necrosis factor (Homo sapiens) (P01375 whole entry, looked up): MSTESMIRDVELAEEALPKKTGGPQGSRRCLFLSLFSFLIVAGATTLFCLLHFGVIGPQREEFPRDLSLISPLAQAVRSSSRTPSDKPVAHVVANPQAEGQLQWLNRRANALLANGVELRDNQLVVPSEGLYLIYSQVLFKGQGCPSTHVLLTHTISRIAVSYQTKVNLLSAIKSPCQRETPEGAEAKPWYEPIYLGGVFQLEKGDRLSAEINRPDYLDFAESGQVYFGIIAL
# How it was run: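 Secreted TNF-alpha from compound-treated THP-1 cells (17 hrs, 37 C) was quantified with a homogeneous time-resolved fluorescence antibody assay.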
# [6] = qHTS assay for environmental chemicals that activate the Aryl hydrocarbon Receptor (AhR) signaling pathway (AID 651777); settings: 1A2-DRE human hepatoma cells, luciferase, 24 h; activation: stronger effect = higher value; note: nearly all actives have a fitted effect of over 15% in size
# How it was run: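 Induction of CYP1A2 transcription through AhR is detected by luciferase in 1A2-DRE hepatoma cells. Compounds or DMSO act for 24 hr at 37 C before a 30 min One-Glo step at room temperature.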
# [7] = molecular target: Peroxisome proliferator-activated receptor alpha (Homo sapiens) (UniProt Q07869); assay: qHTS assay for small molecule agonists of the peroxisome proliferator-activated receptor alpha (PPARalpha) signaling pathway (AID 651778); settings: PathHunter PPARalpha complementation, chemiluminescence, 6 h; stronger effect = higher value
# Sequence of Peroxisome proliferator-activated receptor alpha (Homo sapiens) (Q07869 whole entry, looked up, the tested form may be a part): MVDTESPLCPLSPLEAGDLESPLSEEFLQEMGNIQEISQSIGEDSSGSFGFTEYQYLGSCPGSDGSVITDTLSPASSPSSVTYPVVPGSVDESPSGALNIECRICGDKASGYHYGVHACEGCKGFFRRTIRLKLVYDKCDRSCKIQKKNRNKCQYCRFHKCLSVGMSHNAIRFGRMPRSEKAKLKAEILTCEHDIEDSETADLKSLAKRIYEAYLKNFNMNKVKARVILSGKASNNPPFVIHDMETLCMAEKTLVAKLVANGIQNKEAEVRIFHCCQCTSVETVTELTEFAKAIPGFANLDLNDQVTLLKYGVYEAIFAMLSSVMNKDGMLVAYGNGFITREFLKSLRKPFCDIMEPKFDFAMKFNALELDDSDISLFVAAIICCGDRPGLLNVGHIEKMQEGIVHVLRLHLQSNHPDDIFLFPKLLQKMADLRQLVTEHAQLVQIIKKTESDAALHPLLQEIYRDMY
# How it was run: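 Enzyme-fragment complementation assay in which ligand-bound PPARalpha translocates and forms an active enzyme that generates chemiluminescence. Cells were plated overnight, exposed to compound for 6 hr at 37 C, and then given detection reagent for 60 min at room temperature.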
# [8] = qHTS assay for small molecule agonists of the antioxidant response element (ARE) signaling pathway measured by Nrf2-dependant transcriptional activity (AID 720636; active = well fitted curve in the direction sought with a large enough effect in the repeat runs; an effect the other way counts as inactive or inconclusive;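 note: HepG2 cells with an ARE-driven luciferase reporter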)
# How it was run: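 We exposed ARE-luc HepG2 cells, seeded in assay medium with 1% dialyzed FBS and allowed 6 hr to adhere, to test compounds overnight (16 hr, 37 C) before measuring luciferase with ONE-Glo.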
# [9] = qHTS assay for small molecule antagonists of the retinoid-related orphan receptor gamma (ROR-gamma) signaling pathway - cell viability counter screen (AID 720652; active = well fitted curve in the direction sought with a large enough effect in the repeat runs; an effect the other way counts as inactive or inconclusive;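 note: CHO reporter cells with doxycycline-induced ROR-gamma expression; compound exposure lasted 16 hr before ATP read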)
# How it was run: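 Cytotoxicity is quantified via intracellular ATP (CellTiter-Glo luminescence) in doxycycline-induced CHO ROR response element-luciferase reporter cells treated with compound for 16 hr at 37 C, 5% CO2.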
# [10] = qHTS assay for small molecule agonists of the antioxidant response element (ARE) signaling pathway measured by Nrf2-dependant transcriptional activity - cell viability counter screen (AID 720653; active = well fitted curve in the direction sought with a large enough effect in the repeat runs; an effect the other way counts as inactive or inconclusive); settings: ARE-bla HepG2 viability, CellTiter-Glo ATP luminescence, 16 h; stronger effect = lower value
# How it was run: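 ARE-bla HepG2 cells treated with compounds for 16 h at 37C; this counter screen measures viability as intracellular ATP by CellTiter-Glo luminescence after 30 min at room temperature.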
# [11] = qHTS assay for cell viability of HEK293 cells (AID 743288); settings: ATP luminescence (CellTiter-Glo), 18 h, stronger effect = lower value; note: nearly all actives have a fitted effect of over 50% in size
# How it was run: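 Environmental chemicals tested in qHTS format against parental HEK293 cells; 18 h treatment, 37 C; read-out ATP luminescence (CellTiter-Glo), 30 min RT development.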
# [12] = qHTS assay for cell viability of the p53RE-bla HCT-116 cell line (AID 743292); note: nearly all actives have a fitted effect of over 55% in size
# How it was run: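 In this qHTS counter-screen, metabolically competent p53RE-bla HCT-116 cells were counted via their ATP content. Compounds were applied for 16 h at 37 C and luciferase-coupled luminescence was measured.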
# [13] = qHTS to identify inhibitors of the type 1 interferon - major histocompatibility complex class I in skeletal muscle: primary screen against the NCATS Mechanism Interrogation Plate v5.0 (MIPE) Libary (AID 1347411); note: nearly all actives have a fitted effect of over 65% in size
# How it was run: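 Cells were genome-edited human myoblasts carrying a HiBit tag on endogenous HLA-B. They were treated with IFN-beta (4.0 ng/ml) and titrated compounds (top 46 uM) for 24 hrs before lytic HiBiT detection.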
# [14] = Primary qHTS for inhibitors of nuclear receptor binding SET domain protein 2 (NSD2) in an isogenic RCH-ACV NSD2 p.E1099K mutant (9B) (AID 1645876); note: nearly all actives have a fitted effect of over 70% in size
# [15] = Primary qHTS for inhibitors of nuclear receptor binding SET domain protein 2 (NSD2) in an RCH-ACV wild type WT cells (2C) (AID 1645877); note: nearly all actives have a fitted effect of over 70% in size
# [16] = molecular target: Glutathione peroxidase 1 (Homo sapiens) (UniProt P07203); assay: Primary qHTS Assay for Inhibitors of Recombinant Selenoprotein Glutathione Peroxidase 1 (GPX1) (AID 1845191); note: nearly all actives have a fitted effect of over 65% in size
# Sequence of Glutathione peroxidase 1 (Homo sapiens) (P07203 whole entry, looked up): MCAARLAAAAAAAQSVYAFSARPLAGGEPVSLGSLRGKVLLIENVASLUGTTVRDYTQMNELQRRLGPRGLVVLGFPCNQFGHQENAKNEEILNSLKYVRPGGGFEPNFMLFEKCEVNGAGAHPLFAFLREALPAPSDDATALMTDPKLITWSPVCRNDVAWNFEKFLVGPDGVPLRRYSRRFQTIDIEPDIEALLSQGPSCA
# How it was run: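 GR-coupled assay: compounds preincubated 30 min at room temperature with GPX1, then reaction started with CHP; final 10 nM GPX1, 1 mM GSH, 0.5 mM CHP, 0.5 mM NADPH, 100 nM GR, 0.01% BSA, pH 7.5 Tris buffer. NADPH fluorescence (340/450 nm) read at 0 and 15 min.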
# [17] = molecular target: Phospholipid hydroperoxide glutathione peroxidase GPX4 (Homo sapiens) (UniProt P36969); assay: Primary qHTS Assay for Inhibitors of Recombinant Selenoprotein Glutathione Peroxidase 4 (GPX4) (AID 1845192); settings: outcome: dose series up to 50 µM unless noted; note: nearly all actives have a fitted effect of over 65% in size
# Sequence of Phospholipid hydroperoxide glutathione peroxidase GPX4 (Homo sapiens) (P36969 whole entry, looked up): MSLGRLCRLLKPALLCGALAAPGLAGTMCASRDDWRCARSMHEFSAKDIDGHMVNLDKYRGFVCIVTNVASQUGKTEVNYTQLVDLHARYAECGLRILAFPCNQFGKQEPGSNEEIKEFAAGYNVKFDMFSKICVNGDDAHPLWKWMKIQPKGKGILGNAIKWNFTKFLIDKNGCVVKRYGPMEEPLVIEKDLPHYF
# How it was run: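 GR-coupled assay: recombinant GPX4 preincubated 30 min with compound at room temperature; final 200 nM GPX4, 1 mM GSH, 0.5 mM cumene hydroperoxide, 0.5 mM NADPH, 100 nM GR, 0.01% BSA, pH 7.5 Tris. NADPH fluorescence (340/450 nm) read at 0 and 15 min.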
# [18] = qHTS drug screen for cell cycle checkpoint inhibitors in PARPi-resistant BRCA-mutant ovarian cancer cell lines. (AID 1963452; calls by dose curve); settings: PEO1/OlaR viability, CellTiter-Glo luminescence, 96 h, stronger effect = lower value
# How it was run: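 PEO1, PEO4 and PEO1/OlaR ovarian cancer cells, 600 per well, exposed 96 h at 37C to a dilution series. Viability read by CellTiter-Glo luminescence, normalized to DMSO and empty wells; activity summarized as Z-AUC.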
# [19] = qHTS profiling for inhibitors of Plasmodium falciparum proliferation (AID 504749); note: nearly all actives have a fitted effect of over 60% in size; settings: P. falciparum in erythrocytes, SYBR Green DNA, 72 h; at 28.7 µM (top of the series); parasite line A
# How it was run: (§1)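 Readout was DNA-dye fluorescence from lysed cultures, ex 485/em 535 nm. Parasitized red cells had grown 72 h with compound; data scaled between 0.29 uM artemisinin and DMSO wells and corrected using vehicle-only plates.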
# 7G8 = assay: as above; settings: P. falciparum in erythrocytes, SYBR Green DNA, 72 h; series mostly up to 28.7 µM
# How it was run: as §1
# AA1029 = assay: as above; settings: P. falciparum in erythrocytes, SYBR Green DNA, 72 h; series mostly up to 28.7 µM
# How it was run: as §1
# AS120 = assay: as above; settings: P. falciparum in erythrocytes, SYBR Green DNA, 72 h; series mostly up to 28.7 µM
# How it was run: as §1
# ATS189 = assay: as above; settings: P. falciparum in erythrocytes, SYBR Green DNA, 72 h; series mostly up to 28.7 µM
# How it was run: as §1
# ATS95 = assay: as above; settings: P. falciparum in erythrocytes, SYBR Green DNA, 72 h; series mostly up to 28.7 µM
# How it was run: as §1
# C2A = assay: as above; settings: P. falciparum in erythrocytes, SYBR Green DNA, 72 h; series mostly up to 28.7 µM
# How it was run: as §1
# CP185 = assay: as above; settings: P. falciparum in erythrocytes, SYBR Green DNA, 72 h; series mostly up to 28.7 µM
# How it was run: as §1
# CP191 = assay: as above; settings: P. falciparum in erythrocytes, SYBR Green DNA, 72 h; series mostly up to 28.7 µM
# How it was run: as §1
# CP192 = assay: as above; settings: P. falciparum in erythrocytes, SYBR Green DNA, 72 h; series mostly up to 28.7 µM
# How it was run: as §1
# CP194 = assay: as above; settings: P. falciparum in erythrocytes, SYBR Green DNA, 72 h; series mostly up to 28.7 µM
# How it was run: as §1
# CP201 = assay: as above; settings: P. falciparum in erythrocytes, SYBR Green DNA, 72 h; series mostly up to 28.7 µM
# How it was run: as §1
# CP203 = assay: as above; settings: P. falciparum in erythrocytes, SYBR Green DNA, 72 h; series mostly up to 28.7 µM
# How it was run: as §1
# CP211 = assay: as above; settings: P. falciparum in erythrocytes, SYBR Green DNA, 72 h; series mostly up to 28.7 µM
# How it was run: as §1
# CP217 = assay: as above; settings: P. falciparum in erythrocytes, SYBR Green DNA, 72 h; series mostly up to 28.7 µM
# How it was run: as §1
# CP237 = assay: as above; settings: P. falciparum in erythrocytes, SYBR Green DNA, 72 h; series mostly up to 28.7 µM
# How it was run: as §1
# CP238 = assay: as above; settings: P. falciparum in erythrocytes, SYBR Green DNA, 72 h; series mostly up to 28.7 µM
# How it was run: as §1
# CP247 = assay: as above; settings: P. falciparum in erythrocytes, SYBR Green DNA, 72 h; series mostly up to 28.7 µM
# How it was run: as §1
# CP250 = assay: as above; settings: P. falciparum in erythrocytes, SYBR Green DNA, 72 h; series mostly up to 28.7 µM
# How it was run: as §1
compound,measurement,setting,value
C[C@@H]1[C@H](O)[C@@H](C)/C=C/C=C/C=C/C=C/C=C/C=C/C=C/[C@H](O[C@@H]2O[C@H](C)[C@@H](O)[C@H](N)[C@@H]2O)C[C@@H]2O[C@](O)(C[C@@H](O)C[C@@H](O)[C@H](O)CC[C@@H](O)C[C@@H](O)CC(=O)O[C@H]1C)C[C@H](O)[C@H]2C(=O)O,activation,[1],0.804% (inactive)
same,activation,[2],-0.187% (inactive)
same,Potency,[3],inactive
same,Potency,[4],inactive
same,Potency,[5],42.2 µM (active)
same,activation,[6],0.282% (inactive)
same,max response,[7],6.84% (inactive)
same,outcome,[8],inactive
same,outcome,[9],inactive
same,max response,[10],-15.2% (inactive)
same,max response,[11],-1.04% (inactive)
same,Potency,[12],inactive
same,Potency,[13],inactive
same,Potency,[14],inactive
same,Potency,[15],inactive
same,Potency,[16],inactive
same,Potency,[17],inactive
same,Z-AUC,[18],1.47 (inactive)
same,Z-AUC,[18]; measured here: PEO1 parental Z-AUC,1.65
same,Z-AUC,[18]; measured here: PEO4 Z-AUC,1.61
same,"activity, negative = inhibition",[19],-1.42% (inactive)
same,Potency,7G8,inactive
same,Potency,AA1029,inactive
same,Potency,AS120,inactive
same,Potency,ATS189,inactive
same,Potency,ATS95,inactive
same,Potency,C2A,inactive
same,Potency,CP185,inactive
same,Potency,CP191,inactive
same,Potency,CP192,inactive
same,Potency,CP194,inactive
same,Potency,CP201,inactive
same,Potency,CP203,inactive
same,Potency,CP211,inactive
same,Potency,CP217,inactive
same,Potency,CP237,inactive
same,Potency,CP238,inactive
same,Potency,CP247,inactive
same,Potency,CP250,inactive
